Compounds with a hit are over-represented: about 6.1% of the library has one in this group of screens.
DRD3 agonist = D3 dopamine receptor (human) agonism | P35462 | D3R DiscoveRx beta-arrestin cells, luminescence, 90 min | max activation, % | hit rate 0.58% among 410,000 | AID 652048; in the data active means max activation above about 30%
Target sequence (P35462 whole entry, looked up): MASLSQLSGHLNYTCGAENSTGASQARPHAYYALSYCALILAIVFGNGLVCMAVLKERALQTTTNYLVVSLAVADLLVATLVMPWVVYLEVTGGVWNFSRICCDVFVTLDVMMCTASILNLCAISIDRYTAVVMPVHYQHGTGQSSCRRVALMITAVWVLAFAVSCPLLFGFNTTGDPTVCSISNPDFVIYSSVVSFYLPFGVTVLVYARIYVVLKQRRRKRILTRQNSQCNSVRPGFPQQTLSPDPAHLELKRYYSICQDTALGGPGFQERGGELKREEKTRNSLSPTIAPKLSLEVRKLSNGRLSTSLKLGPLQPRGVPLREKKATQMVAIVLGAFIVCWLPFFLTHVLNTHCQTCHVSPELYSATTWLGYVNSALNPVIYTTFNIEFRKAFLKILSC
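Agonist-mode cell screen: cells plated at 1500/well and incubated overnight at 37 °C, then exposed to library compounds for 90 min at 37 °C. Detection reagent was added for 30–60 min at room temperature, and luminescence was read.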
D1 PAM = enhances dopamine response at the human D1 receptor | P21728 | HEK293 TREx D1 cells, calcium flux, dopamine EC20 potentiation | potentiation, % at 10 µM | hit rate 0.036% among 360,000 | AID 504651; in the data active means potentiation above about 30%
D3 antag = antagonists of human D3 dopamine receptor. P35462. D3R cells, DiscoveRx beta-arrestin luminescence, antagonist mode; stronger effect = lower value. max response, negative = inhibition, %. hit rate 2.5% among 360,000. AID 652054; in the data active means max response below about -50%; inconclusive means no clear call, values can overlap the other calls
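Cells plated overnight at 1500 cells/well, then exposed to library compounds with dopamine controls for 90 minutes at 37 degrees C. DiscoveRx reagent added for 30–60 minutes at room temperature; luminescence read, quantitative HTS format.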
D1 agonist = agonists of human D1 dopamine receptor. HEK293 T-REx D1 cells, calcium flux, agonist mode. AID 504660. activation, % at 2 µM. P21728. hit rate 1% among 360,000; in the data active means activation above about 30%
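Inducible HEK293 T-REx D1 cells, force-coupled to calcium signalling, were plated at 4000 cells/well with tetracycline and held overnight at 30 C. After no-wash calcium dye loading, compound-evoked calcium rise over 180 s flagged agonists.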
D1 antag = antagonists of human D1 dopamine receptor; P21728; HEK293 TREx D1 cells, calcium flux, dopamine EC80; stronger effect = lower value; hit rate 3.2% among 360,000; activity change, negative = inhibition, % at 10 µM; in the data active means activity change below about -30%
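HEK293 T-REx cells expressing inducible, force-coupled D1 receptor; no-wash Ca dye, 30–90 min RT. Cmpd → 180 s read at 1 Hz → EC80 DA → 180 s read.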
A number is an active result; . = inactive; ? = inconclusive; / = not tested or not shown; ! = repeats disagree.

SMILES	DRD3 agonist	D1 PAM	D3 antag	D1 agonist	D1 antag
O=C1C2C3CCCC3=C3CCCC3C2C(=O)N1c1ccccc1Cl (stereo unspecified)	/	.	/	.	.
COCCNc1nc2c(S(=O)(=O)c3ccc(C)c(C)c3)nnn2c2ccc(Cl)cc12	.	.	/	.	-64
Cc1ccccc1OCCN1CCCC1	.	.	?	.	.
Cc1ccc(-c2noc(CCC(=O)Nc3ccc(C)cn3)n2)cc1	.	.	-73	.	.
CC(C)Cn1c(=O)c2sccc2n2c(CCCC(=O)NCC(C)c3ccccc3)nnc12 (stereo unspecified)	.	.	/	.	.
CC(=O)N[C@@H](Cc1ccc(O)cc1)C(=O)O	.	/	/	/	/
COCCNC(=S)Nc1cc(OC)c(OC)cc1C#N	.	.	-51	.	.
Cc1nn(-c2ccc(F)cc2)c(-n2cccc2)c1C(=O)NCCCN1CCN(c2cccc(Cl)c2)CC1	.	.	/	.	-33.0
CCc1ccc2oc(-c3ccc(C)c(NC(=O)Cc4ccccc4)c3)nc2c1	.	.	/	.	.
Cc1cc(N2C(=O)c3ccc(C(=O)Nc4ccc(O)cc4C(=O)O)cc3C2=O)no1	.	.	.	.	-35
NCCC[C@H](N)C(=O)O	.	/	/	/	/
COC(=O)c1c(NC(=O)c2ccc(OC(C)C)cc2)sc2c1CC(C)(C)NC2(C)C	.	.	.	.	.
O=S(=O)(c1ccccc1)N(Cc1nc(-c2ccccc2)no1)C1CCCCC1	.	.	-53	.	.
CN(C)C(CNC(=O)CCNC(=O)c1ccc(Br)cc1)c1ccco1 (stereo unspecified)	.	.	.	.	.
CC(Nc1nc(N2CCNCC2)nc2ccccc12)c1ccccc1 (stereo unspecified)	.	.	.	.	-54
Cc1ccccc1C(c1c(C)n(C)n(-c2ccccc2)c1=O)c1c(C)n(C)n(-c2ccccc2)c1=O	.	.	/	.	.
COc1cc(-c2nnc(-c3ccncc3)o2)ccc1OCc1ccccc1	81	.	.	.	.
CCc1cccc(OCCOCCN2CCCC2)c1	.	.	-71.1	.	.
COc1cccc(CNC(=O)CCC2CCCN(C(=O)CCC(F)(F)F)C2)c1 (stereo unspecified)	.	.	.	.	.
CN(C)CCOC(=O)C12CC3(C)CC(C)(CC(C)(C3)C1)C2	.	.	-84	.	.
O=C(N/N=C/c1ccccn1)c1cc(-c2ccc3ccccc3c2)n[nH]1	.	.	.	.	.
CC(C)c1ccc(OCc2ccc(C(=O)O)o2)cc1	.	.	.	.	.
Cc1ccc(C(C)NC(=O)/C(C#N)=C\c2c(C)[nH]c3ccccc23)cc1 (stereo unspecified)	.	.	.	48	.
O=C1c2ccccc2C(=O)N1CSc1nnnn1-c1ccccc1	.	.	.	.	.
COc1ccc(NC(=S)N(CCC(C)C)C2CCN(C(C)=O)CC2)cc1	.	.	.	.	.
SMILES	DRD3 agonist	D1 PAM	D3 antag	D1 agonist	D1 antag
Clc1ccc(SCCN2CCNCC2)cc1	.	.	.	.	.
Nc1ccccc1Nc1ccc([N+](=O)[O-])cc1[N+](=O)[O-]	.	.	.	.	.
O=C(/C=C/c1ccc(Cl)cc1Cl)n1cccn1	.	.	-59	.	.
CCc1ccc(NCc2cc3cc4c(cc3n(CC(=O)Nc3ccccc3Cl)c2=O)OCO4)cc1	.	.	/	66	.
COc1ccc(OCc2cccc(C(=O)Nc3ccc(CN4CCCCC4)cc3)c2)cc1	.	.	.	48	.
Cc1cccc(N2CCN(C(=O)COc3noc4nc(C)cc(C)c34)CC2C)c1 (stereo unspecified)	34	/	.	/	/
COCCNC(=O)C1CCN(C(=O)c2cc3sccc3n2Cc2ccc(Cl)cc2)CC1	.	.	/	.	.
CCN(CC)CCCN(C(=O)c1ccco1)c1nc(-c2ccc(Cl)cc2)cs1	.	.	-50	.	.
CC(NC(=O)c1nn(C)c2c1CSc1ccccc1-2)c1ccccc1 (stereo unspecified)	.	.	/	.	.
O=C(Cn1cnc2c(nnn2-c2ccccc2)c1=O)NCc1ccc(F)cc1	.	.	.	.	-60
Cc1[nH]nc(-c2cccnc2)c1N=NN(C)C	.	/	-90	/	/
CN(Cc1ccccc1)C(=O)c1ccc(NC(=O)Cc2cccc(NC(=O)C3CCCN(C(=O)CCc4ccccc4)C3)c2)cc1 (stereo unspecified)	.	.	.	.	-33
COc1ccc(NC(=O)Cn2c(=O)n(C(C)C)c(=O)c3oc4ccccc4c32)cc1Cl	.	.	/	.	.
CC(=O)c1ccc(NC(=O)C(C)OC(=O)C2CCN(c3ccc(C(F)(F)F)cn3)CC2)cc1 (stereo unspecified)	.	.	.	.	-30
COc1ccccc1NS(=O)(=O)c1cccc(C(=O)OCC(=O)Nc2cc(C)on2)c1	.	.	.	.	-32
CCc1ccc(N/C(SC)=C(/C#N)C(N)=O)cc1	.	.	.	.	.
COc1cccc(N=Nc2ccc(O)c3ncccc23)c1	.	.	-110	.	.
Cc1nn(CC(=O)N2CCN(c3ccccc3)CC2)c(=O)c2cc3cc(F)ccc3n12	.	.	/	.	.
O=C(Nc1nc2ccccc2s1)c1cc(-c2ccco2)nc2ccccc12	.	.	.	.	.
CC(OC(=O)CSc1ccc([N+](=O)[O-])cc1)C(=O)NCc1ccccc1 (stereo unspecified)	.	.	.	.	-55
Cc1ccc(-c2noc(C3CCCN(C(=O)c4cccc(F)c4)C3)n2)cc1 (stereo unspecified)	.	.	.	.	-31.1
Cc1cc(Br)ccc1NC(=O)CN(C)C(=O)CCSc1ccc(F)cc1	.	.	.	.	-35.1
COc1ccc(NC(=O)CN2CCN(CC(=O)Nc3ccccc3OC)CC2)c(OC)c1	.	.	.	.	.
COc1ccc2c(c1)CC(C(=O)NCCN1CCN(c3cccc(Cl)c3)CC1)CO2 (stereo unspecified)	.	.	/	.	-47.0
Cc1cc2nc(SCC(=O)N(C)C)c3c(c2cc1C)CCCC3	.	.	-50	.	.
SMILES	DRD3 agonist	D1 PAM	D3 antag	D1 agonist	D1 antag
CCOc1ccc(C(C)(C)C)cc1S(=O)(=O)n1nc(C)cc1C	.	.	-50	.	.
Cc1ccc(NC(=O)CN2CCCC2)cc1Br	.	.	-64	.	.
Cc1ccc(CN(Cc2ccco2)C(=O)c2ccccc2Cl)o1	.	.	/	.	.
Cc1cccc(N2CCN(c3ncnc4onc(C)c34)CC2C)c1 (stereo unspecified)	.	.	/	.	.
Cc1ccccc1NC(=O)c1nc(S(C)(=O)=O)ncc1Cl	.	.	-81	.	.
CN(C)CC(C(=O)c1ccccc1)c1ccccc1 (stereo unspecified)	.	.	-51	.	.
O=C1N[C@H](Cc2ccccc2)COC(=O)[C@@H](Cc2ccc(F)cc2)C/C=C\C[C@H]1CC(=O)N(CCO)Cc1ccccc1	.	/	.	/	/
O=C(c1ccc([N+](=O)[O-])cc1)N1CCSC1c1cccc(Cl)c1 (stereo unspecified)	.	.	.	.	-34.9

From PubChem
